Assay results published in the supplement of paper PMC12282887.
± gives the standard deviation of the averaged measurements.

How the values were obtained:
Assay in all cases: promoter activity interaction Z-score (Lux/OD deviation from empty-vector control); higher = stronger promoter induction by the compound
[1] = tested on: E. coli BW25113 tolCp lux reporter
How it was run: (§1)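 At 37°C, E. coli BW25113 reporter cultures in 40 µl LB Lennox in 384-well plates were read for OD600 and luminescence every 30 min for 12 h. Windows were 0–8 h for wild type and 1–9 h for deletion strains, and wells under 10% of the median growth value were removed. The score is the Z-transformed residual of growth-normalised luminescence against a control fit.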

[2] = tested on: E. coli BW25113 acrABp lux reporter
How it was run: as §1

[3] = tested on: E. coli BW25113 micFp lux reporter
How it was run: as §1

[4] = tested on: E. coli BW25113 ompFp lux reporter
How it was run: as §1

[5] = tested on: E. coli BW25113 robp lux reporter
How it was run: as §1

[6] = tested on: E. coli BW25113 soxSp lux reporter
How it was run: as §1

[7] = 17 µg/ml, genetic background: wild type
[8] = 17 µg/ml, genetic background: ΔmarA
[9] = 17 µg/ml, genetic background: Δrob
[10] = 17 µg/ml, genetic background: ΔsoxS
[11] = 34 µg/ml, genetic background: wild type
[12] = 34 µg/ml, genetic background: ΔmarA
[13] = 34 µg/ml, genetic background: Δrob
[14] = 34 µg/ml, genetic background: ΔsoxS
[15] = 68.1 µg/ml, genetic background: wild type
[16] = 68.1 µg/ml, genetic background: ΔmarA
[17] = 68.1 µg/ml, genetic background: Δrob
[18] = 68.1 µg/ml, genetic background: ΔsoxS
[19] = 136.2 µg/ml, genetic background: wild type
[20] = 136.2 µg/ml, genetic background: ΔmarA
[21] = 136.2 µg/ml, genetic background: Δrob
[22] = 136.2 µg/ml, genetic background: ΔsoxS

SMILES: Nc1ccc(C(=O)O)cc1 [4-Aminobenzoic acid]
- promoter activity interaction Z-score ([1]; 34.3 µg/ml, genetic background: Δrob): 0.119 ± 0.56
- promoter activity interaction Z-score ([1]; 34.3 µg/ml, genetic background: ΔsoxS): 1.86 ± 0.96
- promoter activity interaction Z-score ([1]; 68.6 µg/ml, genetic background: wild type): 0.28 ± 0.49
- promoter activity interaction Z-score ([1]; 68.6 µg/ml, genetic background: ΔmarA): 2.27 ± 0.56
- promoter activity interaction Z-score ([1]; 68.6 µg/ml, genetic background: Δrob): 0.498 ± 0.67
- promoter activity interaction Z-score ([1]; 68.6 µg/ml, genetic background: ΔsoxS): 1.22 ± 0.073

SMILES: C[C@]12CC[C@@H]3c4ccc(O)cc4CC[C@H]3[C@@H]1CC[C@@H]2O [Estradiol]
- promoter activity interaction Z-score [2, 7]: 0.298 ± 0.0088
- promoter activity interaction Z-score [2, 8]: -0.217 ± 0.5
- promoter activity interaction Z-score [2, 9]: -0.138 ± 0.15
- promoter activity interaction Z-score [2, 10]: -0.335 ± 0.57
- promoter activity interaction Z-score [2, 11]: 0.101 ± 0.01
- promoter activity interaction Z-score [2, 12]: 0.101 ± 1.4
- promoter activity interaction Z-score [2, 13]: -0.0321 ± 0.063
- promoter activity interaction Z-score [2, 14]: -0.0568 ± 0.0019
- promoter activity interaction Z-score [2, 15]: -0.0194 ± 0.39
- promoter activity interaction Z-score [2, 16]: 1.6 ± 0.16
- promoter activity interaction Z-score [2, 17]: -0.247 ± 0.35
- promoter activity interaction Z-score [2, 18]: -0.0269 ± 0.066
- promoter activity interaction Z-score [2, 19]: 0.225 ± 0.041
- promoter activity interaction Z-score [2, 20]: -0.22 ± 0.31
- promoter activity interaction Z-score [2, 21]: -0.28 ± 0.4
- promoter activity interaction Z-score [2, 22]: 0.453 ± 0.73
- promoter activity interaction Z-score [3, 7]: 0.105 ± 0.31
- promoter activity interaction Z-score [3, 8]: -0.0854 ± 0.0072
- promoter activity interaction Z-score [3, 9]: -0.132 ± 0.0023
- promoter activity interaction Z-score [3, 10]: -0.254 ± 0.061
- promoter activity interaction Z-score [3, 11]: -0.221 ± 0.34
- promoter activity interaction Z-score [3, 12]: -0.0642 ± 0.01
- promoter activity interaction Z-score [3, 13]: -0.194 ± 0.16
- promoter activity interaction Z-score [3, 14]: 0.292 ± 0.13
- promoter activity interaction Z-score [3, 15]: 0.178 ± 0.23
- promoter activity interaction Z-score [3, 16]: 0.0617 ± 0.15
- promoter activity interaction Z-score [3, 17]: -0.166 ± 0.3
- promoter activity interaction Z-score [3, 18]: 0.179 ± 0.19
- promoter activity interaction Z-score [3, 19]: 0.028 ± 0.51
- promoter activity interaction Z-score [3, 20]: 0.118 ± 0.11
- promoter activity interaction Z-score [3, 21]: -0.079 ± 0.16
- promoter activity interaction Z-score [3, 22]: 0.578 ± 0.0079
- promoter activity interaction Z-score [4, 7]: 0.501 ± 0.11
- promoter activity interaction Z-score [4, 8]: -0.126 ± 0.37
- promoter activity interaction Z-score [4, 9]: -0.146 ± 0.11
- promoter activity interaction Z-score [4, 10]: 0.0169 ± 0.25
- promoter activity interaction Z-score [4, 11]: -0.603 ± 0.43
- promoter activity interaction Z-score [4, 12]: -0.0141 ± 0.44
- promoter activity interaction Z-score [4, 13]: -0.554 ± 0.48
- promoter activity interaction Z-score [4, 14]: -0.0316 ± 0.18
- promoter activity interaction Z-score [4, 15]: -0.329 ± 0.44
- promoter activity interaction Z-score [4, 16]: 0.821 ± 0.84
- promoter activity interaction Z-score [4, 17]: -0.486 ± 0.4
- promoter activity interaction Z-score [4, 18]: -0.581 ± 0.16
- promoter activity interaction Z-score [4, 19]: -0.397 ± 0.85
- promoter activity interaction Z-score [4, 20]: -0.336 ± 0.37
- promoter activity interaction Z-score [4, 21]: -0.534 ± 0.93
- promoter activity interaction Z-score [4, 22]: -0.638 ± 0.074
- promoter activity interaction Z-score [5, 7]: 0.7215 ± 0.0031
- promoter activity interaction Z-score [5, 8]: 0.25 ± 0.44
- promoter activity interaction Z-score [5, 9]: -0.0547 ± 0.13
- promoter activity interaction Z-score [5, 10]: 0.453 ± 0.085
- promoter activity interaction Z-score [5, 11]: -0.0162 ± 0.89
- promoter activity interaction Z-score [5, 12]: -0.0102 ± 0.92
- promoter activity interaction Z-score [5, 13]: -0.0213 ± 0.28
- promoter activity interaction Z-score [5, 14]: 0.926 ± 0.78
- promoter activity interaction Z-score [5, 15]: 0.13 ± 0.81
- promoter activity interaction Z-score [5, 16]: 1.9 ± 0.56
- promoter activity interaction Z-score [5, 17]: -0.509 ± 0.5
- promoter activity interaction Z-score [5, 18]: 0.373 ± 0.42
- promoter activity interaction Z-score [5, 19]: 0.104 ± 0.37
- promoter activity interaction Z-score [5, 20]: 0.282 ± 0.21
- promoter activity interaction Z-score [5, 21]: -0.478 ± 0.3
- promoter activity interaction Z-score [5, 22]: 0.863 ± 0.52
- promoter activity interaction Z-score [6, 7]: 0.266 ± 0.12
- promoter activity interaction Z-score [6, 8]: 0.0464 ± 0.17
- promoter activity interaction Z-score [6, 9]: -0.0494 ± 0.027
- promoter activity interaction Z-score [6, 10]: 0.159 ± 0.028
- promoter activity interaction Z-score [6, 11]: -0.15 ± 0.012
- promoter activity interaction Z-score [6, 12]: 0.102 ± 0.021
- promoter activity interaction Z-score [6, 13]: -0.334 ± 0.0093
- promoter activity interaction Z-score [6, 14]: 0.0514 ± 0.057
- promoter activity interaction Z-score [6, 15]: -0.196 ± 0.013
- promoter activity interaction Z-score [6, 16]: 0.057 ± 0.029
- promoter activity interaction Z-score [6, 17]: -0.104 ± 0.2
- promoter activity interaction Z-score [6, 18]: 0.254 ± 0.52
- promoter activity interaction Z-score [6, 19]: -0.422 ± 0.035
- promoter activity interaction Z-score [6, 20]: -0.276 ± 0.077
- promoter activity interaction Z-score [6, 21]: -0.275 ± 0.2
- promoter activity interaction Z-score [6, 22]: -0.137 ± 0.099
- promoter activity interaction Z-score [1, 7]: 0.895 ± 0.21
- promoter activity interaction Z-score [1, 8]: -0.343 ± 0.88
- promoter activity interaction Z-score [1, 9]: -0.103 ± 1
- promoter activity interaction Z-score [1, 10]: -0.491 ± 0.4
- promoter activity interaction Z-score [1, 11]: -0.0124 ± 0.71
- promoter activity interaction Z-score [1, 12]: -0.745 ± 0.26
- promoter activity interaction Z-score [1, 13]: -0.126 ± 1.3
- promoter activity interaction Z-score [1, 14]: 0.321 ± 0.44
- promoter activity interaction Z-score [1, 15]: -0.293 ± 0.52
- promoter activity interaction Z-score [1, 16]: 0.492 ± 0.095
- promoter activity interaction Z-score [1, 17]: 0.143 ± 0.3
- promoter activity interaction Z-score [1, 18]: 0.521 ± 0.57
- promoter activity interaction Z-score [1, 19]: 0.506 ± 0.79
- promoter activity interaction Z-score [1, 20]: -0.446 ± 0.55
- promoter activity interaction Z-score [1, 21]: -0.721 ± 0.35
- promoter activity interaction Z-score [1, 22]: 0.191 ± 0.75
